PubChem BioAssay (NCI)
The panel holds about 79,000 compounds, 15% with a hit somewhere; the sample as a whole holds those more often. A number with no mark means an inactive call. The source made the active and inactive calls. Rule as the data show it: active = growth inhibition above about 70%; inactive = the rest.

Columns and labels:
[1] = NCI Yeast Anticancer Drug Screen. Data for the rad50 strain (AID 155);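 also: 0% = growth of vehicle-only cultures of the same strain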; settings: S. cerevisiae rad50 strain growth inhibition; at 50.0 µM; stronger effect = higher value
Summary of the method: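 Yeast carrying a defined DNA repair defect were exposed to test compounds, and growth was compared with vehicle-treated controls to give percent inhibition.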

[2] = NCI Yeast Anticancer Drug Screen. Data for the mec2-1 strain (AID 157); settings: S. cerevisiae mec2-1 strain, at 50.0 µM, stronger effect = higher value
Summary of the method: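 Test agents were screened against the mec2-1 yeast strain, with defined DNA repair or cell cycle alteration. Growth was scored as inhibition against vehicle-only controls.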

[3] = NCI Yeast Anticancer Drug Screen. Data for the sgs1 mgt1 strain (AID 161);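 also: 0% = growth of cultures given vehicle only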; settings: S. cerevisiae sgs1 mgt1 strain, at 50.0 µM, stronger effect = higher value
Summary of the method: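 Inhibition of yeast growth, normalised to vehicle-treated controls, is reported for a strain bearing genetic alterations in DNA damage repair.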

[4] = NCI Yeast Anticancer Drug Screen. Data for the cln2 rad14 strain (AID 165);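 also: 0% = growth equal to vehicle treated cultures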; settings: S. cerevisiae cln2 rad14 strain, at 50.0 µM, stronger effect = higher value
Summary of the method: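 Growth of compound-exposed yeast (cln2 rad14 genotype) measured and expressed as inhibition relative to vehicle.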

[5] = NCI Yeast Anticancer Drug Screen. Data for the bub3 strain (AID 167); settings: S. cerevisiae bub3 mutant strain, at 50.0 µM, stronger effect = higher value
Summary of the method: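 Compounds were applied to a genetically altered yeast strain carrying a cell-cycle control defect. Growth inhibition was scored against vehicle-treated controls.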

[6] = NCI Yeast Anticancer Drug Screen. Data for the mlh1 rad18 strain (AID 175); settings: S. cerevisiae mlh1 rad18 strain growth inhibition; at 50.0 µM; stronger effect = higher value
Summary of the method: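 In this whole-cell yeast screen, a strain with altered DNA damage repair is challenged with compound, and its growth is measured against matched vehicle-treated controls.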

| Compound | growth inhibition [1] | growth inhibition [2] | growth inhibition [3] | growth inhibition [4] | growth inhibition [5] | growth inhibition [6] |
| --- | --- | --- | --- | --- | --- | --- |
| COC(=O)c1cc(-c2ccc(Cl)c(Cl)c2)[nH]c(=O)c1C#N | -16.9% | -18.9% | -27.9% | 21.7% | -21.9% | 18.6% |
| OCc1ccc(-c2ccc(-c3ccc(CO)s3)o2)s1 | 31.1% | 3.55% | 39.9% | 31.9% | 25.3% | 90.7% (active) |
| O=c1c2ccccc2c(Br)c(Br)c2ccccc12 | 11.4% | -12.4% | 15.6% | 3.3% | 9.15% | 27.4% |
| COc1ccc(-c2cc3c(nn2)-c2ccccc2C3=O)cc1 | 1.1% | -16.7% | -13% | -10.4% | -19.1% | 5.45% |
| OC(c1ccccn1)C(O)c1ccccn1 (stereo unspecified) | -2.55% | -4.45% | -0.6% | -9% | -5.6% | 3.2% |
| CC(C)(C)c1cc(O)c(C(C)(C)C)cc1O | 12.1% | -0.05% | 6.05% | -1.85% | 0.15% | 11.2% |
| COC(=O)C(O)c1ccccc1 (stereo unspecified) | 21.4% | 11.3% | 5.55% | 23.7% | 11.1% | 20% |
| C#CC(C(C)C)N(CCO)CCCC (stereo unspecified) | 11.2% | 4.55% | 8.3% | 7.35% | 26.7% | 16% |
| Cc1c(O)cnc2nn(-c3ccccc3)c(=N)n12 | 19.5% | 11.4% | 35.7% | 15.9% | 15% | 12.9% |
| O=C1c2ccccc2C(=O)N1OCc1ccccc1 | -18.1% | -30.6% | -14.4% | 3.05% | -20% | -32.7% |
| CC(C)C1CCCCC1O (stereo unspecified) | -9.15% | -9.1% | -11.5% | -35.5% | -1.4% | 6.8% |
| [O-][N+](=Nc1cccc(Cl)c1)c1cccc(Cl)c1 | 19.7% | -30.9% | 24.9% | 16.1% | 21.2% | 15.1% |
| O=C(O)c1ccnc(Br)c1 | -3.05% | -0.05% | -31.1% | 11.7% | -27.3% | -14.2% |
| O=C1C=CC2=C3c4cc(O)c(O)cc4CC3(O)COC2=C1O (stereo unspecified) | -40.6% | -45.4% | -9.1% | -6.7% | -5.7% | -32% |
| Cc1ccc(C(=O)c2ccccc2)c(C)c1 | 8.65% | -1.75% | 0.6% | -10.4% | -2.5% | 28.6% |
| Cc1ncc(C#N)c(N)n1 | -24.9% | -18% | 12.9% | -7.1% | -3.05% | -5.4% |
| C/C(=N\NC(=O)c1ccccc1N)c1ccccc1O | 6.15% | -7.75% | 26.6% | 4.5% | 26.1% | 21.7% |
| NC(=S)CN1CCOCC1 | -2.6% | -3.2% | -5.9% | 1.6% | 1.3% | 2.15% |
| COc1cc2c3c(n(C)c(=O)c2cc1OC)-c1cc2c(cc1C3=O)OCO2 | 8.35% | -15.2% | -1.5% | 53.3% | -3.6% | -16.1% |
| c1ccc(Cc2ccccc2)cc1 | 12.8% | 39.2% | -21.8% | 1.5% | -1.1% | 1.15% |
| COc1ccccc1NC(=O)C1=C(C)NC(C)=C(C(=O)Nc2ccccc2OC)C1c1cccc([N+](=O)[O-])c1 | -3.3% | 23.2% | -8.05% | -3.9% | 20.4% | 11.3% |

| Compound | growth inhibition [1] | growth inhibition [2] | growth inhibition [3] | growth inhibition [4] | growth inhibition [5] | growth inhibition [6] |
| --- | --- | --- | --- | --- | --- | --- |
| CCCCC1(CC)COC(CCC)OC1 (stereo unspecified) | 26.4% | 2.15% | 12.7% | -22.6% | -12.2% | 11.5% |
| O=C1OC(c2ccc(F)cc2)CC1CN1CCOCC1 (stereo unspecified) | 0.45% | 12.6% | 30.6% | 27.3% | 24.3% | 38.5% |
| Cc1ccc(C(O)C2CC2)cc1 (stereo unspecified) | -24.2% | -38.6% | -23.1% | 11.4% | -21.6% | -0.65% |
| C=CCc1cc(C(C)=O)cc(OC)c1O | -16.1% | -6.7% | 5.7% | -16.5% | -34.4% | -19.4% |
| c1ccc2c(N3CCCCC3)ncnc2c1 | 0.85% | -1% | -4.65% | 4.8% | 2.15% | -3% |
| COc1cc(CN)ccc1O | 1.65% | -6.25% | -8.75% | 10.7% | 11.8% | 12.2% |
| CCOC(=O)c1cc2cccc(OC)c2oc1=O | 6.15% | 3.45% | -5.65% | -4.75% | 12.8% | -0.2% |
| Cc1cc(/C=C/c2ccc3cc(N(C)C)ccc3[n+]2C)c(C)n1-c1ccccc1 | 87.2% (active) | 87.2% (active) | 92.8% (active) | 93.2% (active) | 70.8% (active) | 95.8% (active) |
| O=C1C[C@H](c2ccccc2)[C@H](c2ccccc2)C1 | 24.2% | 4.85% | 10.4% | -4.25% | -5.55% | 9.8% |
| CN(c1ccccc1)c1ncnc2c1ncn2C | 2.65% | -0.65% | 1.75% | -4.7% | 29.9% | 4.1% |
| COC(=O)c1[nH]c(=O)c(C#N)c(C(=O)OC)c1C(=O)c1ccccc1 | 5% | -6.4% | 10.5% | 19.2% | -25.1% | 12% |
| CN(C)CCC(=O)c1ccc(O)cc1 | 4.6% | 8.65% | 3.25% | -22.2% |  | -9.45% |
| CC(CC(=O)c1ccccc1)c1ccccc1 (stereo unspecified) | -7.9% | -18.4% | -10.7% | -13.7% | -19.4% | 10.2% |
| C[C@]12CC[C@@H]3c4ccc(OCC(=O)O)cc4CC[C@H]3[C@@H]1CCC2=O | 16% | 0.35% | -18.7% | -8% |  | 2.05% |
| Cc1ccc(Cl)cc1NC(=O)N(C)CCO | 6.3% | 7.65% | 9.9% | 16.6% |  | 22.7% |
| COc1cc2c(cc1OC)[C@H](C(=O)O)[C@@H](c1ccc(OC(C)C)c(OC)c1)N(C)C2=O | 6.05% | -10% | 7.2% | -15.2% |  | -9.05% |
| C=CCNC(=O)c1ccc(OC)cc1 | 12.5% | 6.5% | 22.5% | 1.7% | -4.5% | 5.7% |
| CCOC(=O)c1ccc(NC(=S)P(=O)(c2ccccc2)c2ccccc2)cc1 | 41.5% | 10.2% | 42.8% | 30.7% | 14.9% | 39.8% |
| Oc1ccc(Cc2ccccc2)c2cccnc12 | -27.7% | -8.6% | -12.7% | -19.4% | -17.1% | 34.6% |
| CCN=c1cc2sc3cc(NCC)c(C)cc3nc-2cc1C | -22.1% | -35.8% | -16.4% | -14.4% |  | -22.6% |
| O=C(CN1CCNCC1)N1CCOCC1 | -25.6% | -25.1% | -17.8% | -23.9% |  | -13.8% |
